# Compound activity deposited in PubChem by National Center for Advancing Translational Sciences (NCATS).
# D1 antag – human D1 dopamine receptor antagonism | P21728 | HEK293 TREx D1 cells, calcium flux, dopamine EC80; active compounds read low | activity change, negative = inhibition, % at 10 µM | actives 3.2% (n = 360,000) | AID 504652; in the data active means activity change below about -30%; further: on the % scale 0 is the no-effect control and ±100 the full control effect
# Target sequence (P21728 whole entry, looked up): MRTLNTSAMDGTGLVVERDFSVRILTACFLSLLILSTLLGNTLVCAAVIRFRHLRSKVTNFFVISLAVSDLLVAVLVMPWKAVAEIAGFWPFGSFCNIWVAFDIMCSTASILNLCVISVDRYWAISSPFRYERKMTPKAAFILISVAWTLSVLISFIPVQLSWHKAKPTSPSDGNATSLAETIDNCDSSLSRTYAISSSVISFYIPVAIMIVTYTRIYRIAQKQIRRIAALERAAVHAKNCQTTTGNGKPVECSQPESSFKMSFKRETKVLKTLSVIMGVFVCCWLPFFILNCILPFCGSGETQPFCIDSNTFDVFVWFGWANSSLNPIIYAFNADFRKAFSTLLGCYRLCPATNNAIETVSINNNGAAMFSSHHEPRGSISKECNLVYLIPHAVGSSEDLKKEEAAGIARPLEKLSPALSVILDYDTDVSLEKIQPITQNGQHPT
#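 HEK293 T-REx cells expressing inducible, force-coupled D1 receptor; no-wash Ca dye, 30–90 min RT. Cmpd → 180 s read at 1 Hz → EC80 DA → 180 s read.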
# D3 antag – D3 dopamine receptor (human) antagonism; D3R cells, DiscoveRx beta-arrestin luminescence, antagonist mode; active compounds read low; max response, negative = inhibition, %; actives 2.5% (n = 360,000); AID 652054; in the data active means max response below about -50%; inconclusive means no clear call, values can overlap the other calls; further: on the % scale 0 is the no-effect control and ±100 the full control effect
#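 Cells plated overnight at 1500 cells/well, then exposed to library compounds with dopamine controls for 90 minutes at 37 degrees C. DiscoveRx reagent added for 30–60 minutes at room temperature; luminescence read, quantitative HTS format.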
# D3 ag – activates the human D3 dopamine receptor | D3R DiscoveRx beta-arrestin cells, luminescence, 90 min | P35462 | actives 0.58% (n = 410,000) | max activation, % | AID 652048; in the data active means max activation above about 30%; further: 0% is about no effect
#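 Agonist-mode cell screen: cells plated at 1500/well and incubated overnight at 37 °C, then exposed to library compounds for 90 min at 37 °C. Detection reagent was added for 30–60 min at room temperature, and luminescence was read.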
# D1 potentiator – human D1 dopamine receptor positive modulation; actives 0.036% (n = 360,000); potentiation, % at 10 µM; AID 504651; HEK293 TREx D1 cells, calcium flux, dopamine EC20 potentiation; P21728; in the data active means potentiation above about 30%; further: 0% is about no effect
# D1 ag – activates the human D1 dopamine receptor | P21728 | HEK293 T-REx D1 cells, calcium flux, agonist mode | activation, % at 2 µM | actives 1% (n = 360,000); in the data active means activation above about 30%; further: 0% is about no effect
#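 Inducible HEK293 T-REx D1 cells, force-coupled to calcium signalling, were plated at 4000 cells/well with tetracycline and held overnight at 30 C. After no-wash calcium dye loading, compound-evoked calcium rise over 180 s flagged agonists.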
# Numbers without * were called inactive; ? = inconclusive; . = no result shown; ! = not confirmed by another sample. Compounds with a hit are over-represented: about 6.1% of the library has one in this group of screens.
SMILES,D1 antag,D3 antag,D3 ag,D1 potentiator,D1 ag
CC(C)C[C@H]1CNC(=O)C(=O)N1C[C@@H]1CCCN1C[C@H](CC(C)C)N1C[C@H](Cc2ccc(O)cc2)N(CCc2ccccc2)C(=O)C1=O,.,2,1,.,.
CCCC(=O)n1nc(-c2cccnc2)nc1NCc1ccc(OC)cc1,-7,2,57*!,-7,2
CCCCCC(=O)Nc1cccc(C2=NOC3(C2)C[C@@H](C(N)=O)N(C(=O)Cc2ccc([N+](=O)[O-])cc2)C3)c1 (some centres undefined),-18,-56*,2,8,1
COc1ccccc1N1CCN(S(=O)(=O)c2cccs2)CC1,.,-7,-1,-2,1
CC(=O)c1nn(-c2ccc(OC(F)(F)F)cc2)nc1Nc1ccc(C)cc1,-4,.,0,4,1
CNc1sc(C(=O)c2ccccc2F)c(N)c1-c1nc2ccccc2s1,1,-53*,-7,1,6
CCCS(=O)(=O)N1CCCC(C(=O)Oc2ccc(C)c(C)c2)C1 (centres undefined),4,17,1,0,-1
OC(COC(c1ccc(Cl)cc1)c1ccc(Cl)cc1)CN1CCc2ccccc2C1 (centres undefined),9,-56*,-13,6,6
COc1cc(CN2CCc3nc(N4CCN(c5ccccn5)CC4)ncc3C2)cc(OC)c1OC,-31*,.,2,0,8
Cn1cccc1Cc1nnc(SCC(=O)Nc2ccc(F)cc2)n1-c1ccc(F)cc1,-3,12,-7,2,1
N#Cc1ccccc1S(=O)(=O)N1CCN(CC(=O)Nc2ccnn2C2CCCC2)CC1,0,18,3,-1,-1
CN1CCc2c(sc(NC(=O)CSc3ccccc3)c2-c2nc3ccccc3s2)C1,-54*,.,-24,-2,400*
CCN(CC)S(=O)(=O)c1cccc(-c2nnc(SCCOc3ccccc3C)o2)c1,0,-21,-3,-4,33*
CCc1ccccc1NC(=O)C1COc2ccccc2C1 (centres undefined),0,.,-18,4,0
CCN1CCN(C(=S)Nc2ccc(Cl)c(Cl)c2)CC1,3,-50*,-31,-1,20
CCc1ccc(CN2CCN(C(=O)c3cccc(OC)c3OC)CC2)cc1,-16,-57*,2,-5,10
CC(C)Nc1ccc(Nc2ccnc3cc4ccccc4cc23)cc1,-26,-79*,-26,-6,3
CC(=O)c1ccc(N2CCN(S(=O)(=O)c3ccc4c(c3)CC(C)N4C(C)=O)CC2)cc1 (centres undefined),-48*,-1,7,-4,11
CC(=O)Nc1ccc(S(=O)(=O)Oc2ccc(N3C(=O)C4CCCCC4C3=O)cc2)cc1 (centres undefined),-52*,23,4,-9,38*
O=C(/C=C/c1ccccc1)NC(NC(=S)Nc1cccc(Cl)c1)C(Cl)(Cl)Cl (centres undefined),1,?,-3,-2,6
OC(Cn1cncn1)c1ccc(Cl)cc1Cl (centres undefined),-6,0,-4,-4,1
CCCCN(C)CC(O)Cn1cc(/C=C/C(=O)c2ccc(OCC)cc2)c2ccccc21 (centres undefined),-56*!,.,-13,-3,41*
C[N+](C)(C)CCOc1ccc([N+](=O)[O-])cc1,-31*,5,6,0,3
c1ccc(COc2ccc(OCCCCN3CCCCC3)cc2)cc1,-35*,-72*,-17,-5,42*
COc1cc(/C=C2\C(C)=C(C#N)c3nc(N)c(C#N)c(C)c32)ccc1OCC(=O)O,-57*,4,1,-4,4
SMILES,D1 antag,D3 antag,D3 ag,D1 potentiator,D1 ag
NC(=O)N/N=C/c1ccccc1OC(=O)c1cc2ccccc2oc1=O,11,-57*,-6,0,1
O=C(O)C1=C[C@H](c2ccc3c(c2)OCO3)C[C@H](OCCCCO)O1,.,21,4,.,.
COc1ccc(-c2nnc(CSc3nc4ccccc4c(=O)n3CC(C)C)o2)cc1OC,-27,-14,33*,-5,4
Cn1c(=O)c2nc(SCC(=O)Nc3ccc(Cl)c(Cl)c3)n(C)c2n(C)c1=O,.,.,6,0,-3
COc1cccc(-c2nc(CN3CCN(C(=O)c4ccco4)CC3)c(C)o2)c1OC,.,0,10,.,.
COc1ccc(CC(=O)NCCN2CCCC2)cc1,20,-4,-4,-5,5
COc1cccc(-c2csc(N3CCN(CC(=O)Nc4ccc5c(c4)OCO5)CC3)n2)c1,-2,19,17,-9,0
O=C(NCc1ccco1)c1ccccc1NS(=O)(=O)c1ccc(Cl)s1,.,?,1,-1,21
COc1ccc(-c2csc(C(C)(O)c3cccc(OC)c3)n2)cc1 (centres undefined),.,16,6,.,.
